A short description of test [1]: optical density shifts of acrAB sulA E. coli – strain DRC41, OD650, 48 h, E. coli filamentation inducer project, primary screen (AID 1152).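 Further: E. coli MC1000 strain DRC41 lacking acrAB efflux pump and sulA.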 To be noted: higher = more signal, called active from +8 up or from −8 down.
Test [2] is described as follows: probe aLefty1 binding on compound microarray – biochemical, small-molecule microarray, 635/667 nm fluorescence, primary screen (AID 1153).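 Further: score merges spot fluorescence with signal-to-noise ratio from the scanned slide images.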 To be noted: higher = more signal.
Test [3] in a line: plasmodial surface anion channel blockers, osmotic lysis – cell-based, P. falciparum Indochina, OD700, 1 h, primary screen (AID 1154). To be noted: P. falciparum Indochina infected RBC osmotic lysis, higher = more signal, called active from +8 up or from −8 down.
Test [4] is described as follows: plasmodial surface anion channel blockers, osmotic lysis – cell-based, P. falciparum Indochina, OD700, 2 h, primary screen (AID 1155).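 Further: lysis reports solute entry through the parasite surface anion channel PSAC.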 To be noted: P. falciparum Indochina infected erythrocytes, higher = more signal, called active from +8 up or from −8 down.
Test [5] is described as follows: changes in parasitized red cell lysis, either direction – P. falciparum Indochina, OD700, 3 h, PSAC antagonist project, primary screen (AID 1156). To be noted: P. falciparum-infected erythrocytes, osmotic lysis, higher = more signal, called active from +8 up or from −8 down.
Test [6] in a line: plasmodial surface anion channel blockers, osmotic lysis – cell-based, P. falciparum Indochina, OD700, 18 h, primary screen (AID 1157). To be noted: P. falciparum Indochina infected erythrocytes, osmotic lysis OD700, 18 h; higher = more signal, called active from +8 up or from −8 down.
The nature of test [7]: S6 kinase pathway phospho-S6 level changes – cell-based, A549, cytoblot, luminescence, serum-stimulated, primary screen (AID 1158).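 Further: serum-stimulated A549 lung adenocarcinoma cells; signal is phosphorylated S6 detected by cytoblot immunostaining with HRP secondary.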 To be noted: 5 h, higher = more signal.
For test [8], the target named is NADPH oxidase 2 (Homo sapiens) (UniProt P04839). The test is described as follows: compounds shifting NOX2 Amplex Red fluorescence – cell-based, HEK293-NOX2, PMA-stimulated, NOX inhibitor project, primary screen (AID 1159). Further: test concentration not given here. To be noted: 45 min, higher = more signal, called active from +8 up or from −8 down.
NADPH oxidase 2 (Homo sapiens), sequence (P04839 whole entry, looked up): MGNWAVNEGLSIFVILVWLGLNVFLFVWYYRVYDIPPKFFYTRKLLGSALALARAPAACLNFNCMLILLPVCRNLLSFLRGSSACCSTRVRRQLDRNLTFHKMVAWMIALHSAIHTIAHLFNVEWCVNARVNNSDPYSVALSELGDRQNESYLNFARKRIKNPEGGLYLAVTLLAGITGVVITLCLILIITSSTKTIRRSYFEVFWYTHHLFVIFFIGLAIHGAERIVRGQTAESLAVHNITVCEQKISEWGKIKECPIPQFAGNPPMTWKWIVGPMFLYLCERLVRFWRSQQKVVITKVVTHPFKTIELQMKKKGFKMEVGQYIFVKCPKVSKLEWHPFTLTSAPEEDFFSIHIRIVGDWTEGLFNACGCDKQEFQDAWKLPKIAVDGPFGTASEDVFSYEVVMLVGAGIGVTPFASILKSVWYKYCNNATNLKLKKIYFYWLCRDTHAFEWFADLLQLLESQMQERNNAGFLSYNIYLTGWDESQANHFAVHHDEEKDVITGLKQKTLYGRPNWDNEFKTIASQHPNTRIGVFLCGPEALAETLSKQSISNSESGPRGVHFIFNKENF
Test [9] deals with NADPH oxidase 4 (Homo sapiens) (UniProt Q9NPH5). The test is described as follows: compounds shifting NOX4 Amplex Red fluorescence – cell-based, HEK293-NOX4, tetracycline-induced, NOX inhibitor project, primary screen (AID 1160). To be noted: HEK293-NOX4, Amplex Red H2O2 fluorescence, 45 min; higher = more signal, called active from +8 up or from −8 down.
NADPH oxidase 4 (Homo sapiens), sequence (Q9NPH5 whole entry, looked up): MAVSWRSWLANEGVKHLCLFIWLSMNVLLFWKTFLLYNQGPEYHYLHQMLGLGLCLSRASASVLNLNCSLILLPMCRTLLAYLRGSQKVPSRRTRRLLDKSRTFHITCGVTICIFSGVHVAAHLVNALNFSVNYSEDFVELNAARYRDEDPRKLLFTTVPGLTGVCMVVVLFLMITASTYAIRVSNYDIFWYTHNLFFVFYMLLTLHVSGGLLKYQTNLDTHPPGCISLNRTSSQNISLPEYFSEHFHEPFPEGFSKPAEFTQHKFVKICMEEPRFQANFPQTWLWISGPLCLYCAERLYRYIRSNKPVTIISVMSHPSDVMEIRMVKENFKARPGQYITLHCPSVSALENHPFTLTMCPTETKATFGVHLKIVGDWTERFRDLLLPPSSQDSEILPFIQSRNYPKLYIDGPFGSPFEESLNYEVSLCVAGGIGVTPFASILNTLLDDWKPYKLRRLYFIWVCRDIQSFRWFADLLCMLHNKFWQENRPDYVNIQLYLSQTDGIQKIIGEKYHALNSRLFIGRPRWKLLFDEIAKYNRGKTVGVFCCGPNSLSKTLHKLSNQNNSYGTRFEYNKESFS
Test [10] addresses NADPH oxidase 5 (Homo sapiens) (UniProt Q96PH1). Kind of test: compounds shifting NOX5 Amplex Red fluorescence – cell-based, HEK293-NOX5, NOX inhibitor project, primary screen (AID 1161). To be noted: HEK293-NOX5, ionomycin, 45 min, higher = more signal.
Test [11] in a line: compound effects on lung adenocarcinoma cell viability – A549, calcein-AM fluorescence, 48 h, basal, profiling panel (AID 1162). Further: test concentration not given here. To be noted: higher = more signal.
Test [12] can be described thus: compound effects on differentiated 3T3-L1 adipocyte viability – cell-based, 3T3-L1 adipocytes, calcein-AM fluorescence, 48 h, basal, profiling panel (AID 1163). Further: test concentration not given here. To be noted: 3T3-L1 adipocytes viability, higher = more signal.
A short description of test [13]: compound effects on hepatocellular carcinoma cell viability – HepG2, calcein-AM fluorescence, 48 h, basal, profiling panel (AID 1164). Further: test concentration not given here. To be noted: higher = more signal.
The nature of test [14]: compound effects on multiple myeloma cell viability – MM1S, calcein-AM fluorescence, 48 h, basal, profiling panel (AID 1165).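 Further: viability of MM1S multiple myeloma cells under basal unstimulated conditions; test concentration not given here.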 To be noted: higher = more signal.
Test [15] in a line: calcein-AM signal in unstimulated myeloma cells – cell-based, calcein-AM fluorescence, 48 h, PK04 Diversity Set, profiling panel (AID 1166).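 Further: cells grown under basal conditions without added stimulus; test concentration not given here.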 To be noted: RPMI8226 myeloma viability, higher = more signal.
Test [16] is described as follows: JC-1 mitochondrial signal, unstimulated HepG2 cells – cell-based, JC-1 fluorescence, 24 h, 100 nL compound, profiling panel (AID 1167). Further: test concentration not given here. To be noted: HepG2 mitochondrial potential, higher = more signal.
Test [17] is described as follows: JC-1 mitochondrial signal, unstimulated adipocytes – cell-based, JC-1 fluorescence, 3T3-L1 adipocytes, 24 h, 100 nL compound, profiling panel (AID 1168). Further: test concentration not given here. To be noted: JC-1 mitochondrial fluorescence, higher = more signal, called active from +8 up or from −8 down.
Test [18] can be described thus: JC-1 mitochondrial signal, unstimulated myeloma cells – cell-based, JC-1 fluorescence, RPMI8226, 24 h, 100 nL compound, profiling panel (AID 1169). Further: test concentration not given here. To be noted: JC-1 mitochondrial potential fluorescence, higher = more signal.
Test [19] is described as follows: JC-1 mitochondrial signal, unstimulated MM1S myeloma – cell-based, JC-1 fluorescence, 24 h, 100 nL compound, profiling panel (AID 1170). Further: test concentration not given here. To be noted: MM1S mitochondrial potential, higher = more signal.
Test [20] can be described thus: resazurin metabolic signal in A549 cells – cell-based, resazurin fluorescence, 24 h, PK04 Diversity Set, profiling panel (AID 1171). Further: test concentration not given here. To be noted: A549 viability, higher = more signal, called active from +8 up or from −8 down. In general terms: Alamar Blue is a resazurin reagent that responds to reducing activity.

Active and inactive are the calls of the source.

NADPH oxidase 5 (Homo sapiens), sequence (Q96PH1 whole entry, looked up): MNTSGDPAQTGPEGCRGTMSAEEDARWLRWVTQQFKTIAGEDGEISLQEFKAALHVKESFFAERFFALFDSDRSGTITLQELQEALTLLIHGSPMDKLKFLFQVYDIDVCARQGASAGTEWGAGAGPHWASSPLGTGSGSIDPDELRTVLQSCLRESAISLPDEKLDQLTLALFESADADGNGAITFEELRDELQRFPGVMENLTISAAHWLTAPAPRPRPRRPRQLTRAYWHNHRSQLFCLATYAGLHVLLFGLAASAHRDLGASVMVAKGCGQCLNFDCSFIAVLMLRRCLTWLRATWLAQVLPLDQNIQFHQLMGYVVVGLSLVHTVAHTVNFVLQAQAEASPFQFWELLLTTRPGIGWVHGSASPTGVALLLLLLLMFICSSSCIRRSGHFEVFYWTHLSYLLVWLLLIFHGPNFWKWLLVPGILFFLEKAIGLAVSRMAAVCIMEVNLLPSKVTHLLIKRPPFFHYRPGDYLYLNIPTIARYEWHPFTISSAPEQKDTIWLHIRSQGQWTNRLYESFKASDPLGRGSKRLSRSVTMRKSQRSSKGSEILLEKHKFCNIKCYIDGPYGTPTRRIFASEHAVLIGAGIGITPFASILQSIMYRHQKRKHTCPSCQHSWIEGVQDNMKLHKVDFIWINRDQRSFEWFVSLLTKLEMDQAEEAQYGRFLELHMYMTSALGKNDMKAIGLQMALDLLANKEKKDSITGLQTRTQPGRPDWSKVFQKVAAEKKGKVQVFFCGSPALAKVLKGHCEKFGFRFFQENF

As to `CN1CCC(CCCO)=CC1c1cccs1` (stereo not given), the z-score in test [1] was -0.193 (inactive); in test [3] it was 1.77 (inactive); in [4], 0.144 (inactive); in test [5], -0.311 (inactive); in test [6], 0.0874 (inactive); in [7], 0.362. The z-score in [8] was 0.151 (inactive); in [9], 0.249 (inactive); in test [10] it was -0.115; in test [11] it was 0.251; in [12] it was 0.335; in test [13], 0.369. For the same molecule, the z-score in [14] was 0.277; in test [15] it was 0.0383; in [16], -0.927; in test [17], -1.51 (inactive); in [18] it was 0.247; in test [19], 0.00928. Further, the z-score in test [20] is -0.0596 (inactive). Further, the composite z-score in [2] is -0.103.
Consider `COC(=O)[C@]1(CCC(=O)OC(C)(C)C)N=C(c2ccc(OCCCO)cc2)O[C@@H]1c1ccccc1`, for which the z-score in test [1] is 0.687 (inactive); in [3], 27.7 (active); in test [4], 27.2 (active); in test [5], 0.0027 (inactive); in test [6], 5.02 (inactive); in test [7], -0.406. In addition, the z-score was -1.93 (inactive) in test [8]; 0.178 (inactive) in test [9]; -1.16 in test [10]; -1.32 in test [11]; 0.899 in [12]; -1.08 in [13]. In addition, the z-score in test [14] was -3.43; in test [15], -3.1; in test [16], -2.23; in [17], -0.205 (inactive); in test [18], -0.734; in test [19] it was 0.903. Also, the z-score in test [20] was -1.99 (inactive). Besides, the composite z-score in test [2] was found to be 0.765.
Regarding `O=C1C2C=CC(C(O)c3ccc4c(c3)OCO4)N(Nc3ccc([N+](=O)[O-])cc3)C2C(=O)N1c1ccccc1` (stereo not given), the z-score in test [1] was -0.81 (inactive); in test [3], 18.1 (active); in test [4], 3.98 (inactive); in test [5] it was 1.4 (inactive); in [6] it was 1.66 (inactive); in [7], -0.363. Besides, the z-score in test [8] was -1 (inactive); in test [9] it was -3.31 (inactive); in test [10] it was -2.1; in test [11] it was -0.649; in [12], -1.09; in test [13], 0.199. In addition, the z-score in test [14] is 0.259; in test [15], -0.169; in [16] it was -0.941; in test [17], -0.856 (inactive); in test [18] it was 0.575; in test [19] it was -0.77. Further, the z-score in [20] is -0.0894 (inactive). The molecule further had a composite z-score in test [2] of -0.101.
With `C#CCNCc1ccccc1`, the z-score in test [1] is -0.131 (inactive); in test [3], 0.229 (inactive); in test [4], 0.876 (inactive); in test [5], -0.116 (inactive); in [6], 0.409 (inactive); in test [7], -0.255. For the same molecule, the z-score was -12.1 (active) in [8]; -0.493 (inactive) in test [9]; 0.615 in test [10]; -0.29 in test [11]; -0.0255 in test [12]; 0.331 in test [13]. For the same molecule, the z-score in [14] is 0.612; in test [15], -0.523; in test [16], -0.221; in test [17], -0.815 (inactive); in test [18], -0.804; in [19] it was -0.00594. Moreover, the z-score in test [20] was 0.0196 (inactive). In test [2], this molecule showed a composite z-score of -0.235.
For the molecule `COCCOC(=O)N1C(=O)[C@@]2(c3ccccc31)[C@H](C(N)=O)[C@H]1C(=O)O[C@H](c3ccccc3)[C@H](c3ccccc3)N1[C@@H]2c1ccc(O)cc1`, the z-score in test [1] is 0.912 (inactive); in [3], 0.658 (inactive); in test [4] it was -1.28 (inactive); in [5], -0.142 (inactive); in test [6], -2.25 (inactive); in test [7] it was 2.74. For the same molecule, the z-score was -0.339 (inactive) in test [8]; -0.637 (inactive) in [9]; -0.534 in test [10]; 0.75 in test [11]; -0.0824 in test [12]; 1.51 in test [13]. Further, the z-score was 0.84 in [14]; 0.248 in [15]; -0.244 in test [16]; 0.571 (inactive) in test [17]; -0.795 in [18]; 0.119 in test [19]. In addition, the z-score in test [20] is -1.37 (inactive). Moreover, in test [2], the composite z-score was -0.649.
Take `NC(=O)N1C(=O)C2C(C1=O)C1C=C(CCCO)C2C(C2CC2)N1Cc1cc2c(cc1Br)OCO2` (stereo not given): the z-score is -0.766 (inactive) in test [1]; 4.92 (inactive) in test [3]; 0.494 (inactive) in test [4]; -0.23 (inactive) in [5]; 0.357 (inactive) in test [6]; 0.415 in test [7]. The z-score in test [8] is 0.334 (inactive); in test [9], -0.381 (inactive); in [10] it was -0.344; in test [11], -0.318; in test [12], 0.505; in test [13] it was -0.0479. For the same molecule, the z-score in [14] was -2.42; in [15], -0.885; in test [16], -0.258; in test [17] it was -0.274 (inactive); in test [18], 0.21; in test [19] it was -0.237. Besides, in test [20], the z-score is -0.604 (inactive). The same molecule showed a composite z-score in test [2] of 0.19.

Values taken from PubChem BioAssay.
